Measured values reported in PubChem BioAssay AID1159580 (chemical genetic matrix, 2015).
In all, about 5,500 compounds went through this assay and about 2,000 (36%) were called active. Roughly 18% stayed inconclusive and do not appear here. Cut-off read from the data, not from the text of the source: active = normalized growth mostly below about 0.91 (no sharp cut-off); inconclusive = no clear call, values can overlap the other calls; inactive = mostly above about 0.92. Some of the results follow.

Experiment: chemical genetic growth profiling, strain panel (AID 1159580);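 note: tested at 20 µM; growth read once vehicle control cultures reached saturation at 30 °C; 1 = growth at the plate median or of vehicle wells; lower values mean less growth of the strain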
Details: S. cerevisiae deletion strains, growth OD
[1] = locus YHR030C, strain SLT2, active compounds read low
[2] = locus YHR079C, strain IRE1, active compounds read low
[3] = locus YJL095W, strain BCK1, active compounds read low
[4] = locus YJR066W, strain TOR1, active compounds read low
[5] = locus YLR113W, strain HOG1, active compounds read low
[6] = locus YNL183C, strain NPR1, active compounds read low
[7] = locus YOR231W, strain MKK1, active compounds read low
[8] = locus YPL256C, strain CLN2, active compounds read low

Measured: normalized growth

CC(=O)Nc1ccc(S(=O)(=O)Nc2onc(C)c2C)cc1
inactive: locus YAL021C, strain ccr4, active compounds read low 0.984 | locus YAL026C, strain drs2, active compounds read low 0.976 | locus YAL030W, strain snc1, active compounds read low 0.98 | locus YBL061C, strain skt5, active compounds read low 0.969 | locus YBR009C, strain hhf1, active compounds read low 0.959 | locus YBR023C, strain chs3, active compounds read low 0.97 | locus YBR171W, strain sec66, active compounds read low 0.965 | locus YBR231C, strain swc5, active compounds read low 0.981 | locus YBR279W, strain paf1, active compounds read low 0.968 | locus YCL011C, strain gbp2, active compounds read low 0.973 | locus YCL016C, strain dcc1, active compounds read low 0.969 | locus YCL061C, strain MRC1, active compounds read low 0.985 | locus YCL069W, strain vba3, active compounds read low 0.972 | locus YCR088W, strain abp1, active compounds read low 0.965 | locus YDL005C, strain med2, active compounds read low 0.969 | locus YDL040C, strain nat1, active compounds read low 0.969 | locus YDR001C, strain nth1, active compounds read low 0.963 | locus YDR069C, strain doa4, active compounds read low 0.962 | locus YDR137W, strain rgp1, active compounds read low 0.959 | locus YDR159W, strain sac3, active compounds read low 0.946 | locus YDR195W, strain ref2 0.948 | locus YDR297W, strain sur2, active compounds read low 0.967 | locus YDR334W, strain swr1, active compounds read low 0.975 | locus YDR335W, strain msn5, active compounds read low 0.972 | locus YDR392W, strain spt3, active compounds read low 0.929 | locus YEL003W, strain gim4, active compounds read low 0.974 | locus YEL037C, strain rad23, active compounds read low 0.971 | locus YEL061C, strain CIN8 (second series), active compounds read low 0.956 | locus YER015W, strain faa2, active compounds read low 0.986 | locus YER016W, strain bim1, active compounds read low 0.96 | locus YER111C, strain swi4, active compounds read low 0.975 | locus YER155C, strain BEM2 (second series), active compounds read low 0.971 | locus YFR010W, strain ubp6, active compounds read low 0.959 | locus YGL167C, strain pmr1, active compounds read low 0.968 | locus YGL173C, strain kem1, active compounds read low 0.969 | locus YGL227W, strain vid30, active compounds read low 0.966 | locus YGL240W, strain doc1, active compounds read low 0.981 | locus YGL253W, strain hxk2, active compounds read low 0.994 | locus YHR013C, strain ard1, active compounds read low 0.963 | locus YHR027C, strain rpn1, active compounds read low 0.989 | [1] 0.975 | [2] 0.968 | locus YHR142W, strain chs7, active compounds read low 0.965 | locus YJL092W, strain hpr5, active compounds read low 0.971 | locus YJL095W, strain BCK1 (second series), active compounds read low 0.975 | [3] 1 | locus YJL115W, strain asf1, active compounds read low 0.964 | locus YJL129C, strain trk1, active compounds read low 0.983 | locus YJL154C, strain vps35, active compounds read low 0.965 | locus YJL164C, strain tpk1, active compounds read low 0.982 | locus YJL166W, strain qcr8, active compounds read low 0.983 | locus YJL187C, strain SWE1, active compounds read low 0.97 | [4] 0.908 | locus YKL160W, strain elf1, active compounds read low 0.984 | locus YKR026C, strain gcn3, active compounds read low 0.967 | locus YKR091W, strain srl3, active compounds read low 0.977 | locus YLL001W, strain dnm1, active compounds read low 0.951 | locus YLL026W, active compounds read low 0.961 | locus YLL041C, strain sdh2, active compounds read low 0.978 | locus YLR027C, strain aat2, active compounds read low 0.973 | [5] 0.975 | locus YLR221C, strain rsa3, active compounds read low 0.987 | locus YLR258W, strain gsy2, active compounds read low 0.971 | locus YLR262C, strain YPT6 (second series), active compounds read low 0.98 | locus YLR320W, strain mms22, active compounds read low 0.972 | locus YLR342W, strain FKS1, active compounds read low 0.974 | locus YLR357W, strain rsc2, active compounds read low 0.951 | locus YLR370C, strain arc18, active compounds read low 0.957 | locus YLR384C, strain iki3, active compounds read low 0.962 | locus YML120C, strain ndi1, active compounds read low 0.988 | locus YMR058W, strain fet3, active compounds read low 0.971 | locus YMR125W, strain sto1, active compounds read low 0.937 | locus YMR129W, active compounds read low 0.979 | locus YMR205C, strain PFK2, active compounds read low 0.936 | locus YMR231W, strain pep5, active compounds read low 0.969 | locus YNL071W, strain lat1, active compounds read low 0.975 | [6] 0.926 | locus YNL209W, strain ssb2, active compounds read low 0.975 | locus YNL248C, strain rpa49, active compounds read low 1.02 | locus YNL322C, strain KRE1 (second series), active compounds read low 0.98 | locus YNR049C, strain mso1, active compounds read low 0.969 | locus YOR001W, strain rrp6, active compounds read low 0.985 | locus YOR070C, strain gyp1, active compounds read low 0.977 | locus YOR080W, strain dia2, active compounds read low 0.954 | locus YOR083W, strain WHI5, active compounds read low 0.997 | locus YOR106W, strain vam3, active compounds read low 0.996 | [7] 0.989 | locus YOR265W, strain rbl2, active compounds read low 0.973 | locus YOR270C, strain vph1, active compounds read low 0.922 | locus YOR290C, strain snf2, active compounds read low 0.964 | locus YPL051W, strain arl3, active compounds read low 0.985 | locus YPL078C, strain atp4, active compounds read low 0.981 | locus YPL106C, strain sse1, active compounds read low 0.97 | locus YPL240C, strain hsp82, active compounds read low 0.99 | [8] 0.955

Cc1ccc(-c2csc(-c3ccncc3)n2)cc1
active: locus YAR019C, strain CDC15, active compounds read low 0.888 | locus YDL101C, strain DUN1, active compounds read low 0.912 | locus YDL132W, strain cdc53, active compounds read low 0.891 | locus YDR477W, strain SNF1, active compounds read low 0.68 | locus YER123W, strain YCK3, active compounds read low 0.615 | locus YER133W, strain GLC7, active compounds read low 0.661 | locus YFR028C, strain CDC14, active compounds read low 0.89 | locus YGR092W, strain DBF2, active compounds read low 0.441 | [1] 0.423 | [3] 0.374 | locus YKL193C, strain SDS22, active compounds read low 0.879 | [5] 0.653 | locus YMR277W, strain FCP1, active compounds read low 0.865 | locus YOL078W, strain AVO1, active compounds read low 0.866 | locus YPL031C, strain PHO85, active compounds read low 0.649 | locus YPL204W, strain HRR25, active compounds read low 0.618 | [8] 0.697 | strain TSCII, active compounds read low 0.873
inactive: locus YBL105C, strain PKC1, active compounds read low 0.928 | locus YBR135W, strain CKS1, active compounds read low 0.903 | locus YBR136W, strain MEC1, active compounds read low 0.912 | locus YBR160W, strain CDC28, active compounds read low 0.909 | locus YDL017W, strain CDC7, active compounds read low 0.922 | locus YDL028C, strain MPS1, active compounds read low 0.898 | locus YDL108W, strain KIN28, active compounds read low 0.914 | locus YDL214C, strain PRR2, active compounds read low 0.781 | locus YDR052C, strain DBF4, active compounds read low 0.938 | locus YDR054C, strain cdc34, active compounds read low 0.879 | locus YDR226W, strain ADK1, active compounds read low 0.905 | locus YFL009W, strain cdc4, active compounds read low 0.89 | locus YFL029C, strain CAK1, active compounds read low 0.89 | locus YFR003C, strain YPI1, active compounds read low 0.921 | locus YFR019W, strain FAB1, active compounds read low 0.859 | locus YGR040W, strain KSS1, active compounds read low 0.718 | locus YGR052W, strain FMP48, active compounds read low 0.717 | [2] 0.674 | locus YHR082C, strain KSP1, active compounds read low 0.747 | locus YHR205W, strain SCH9, active compounds read low 0.72 | locus YIL147C, strain SLN1, active compounds read low 0.915 | locus YJL128C, strain PBS2, active compounds read low 0.919 | locus YJL157C, strain FAR1, active compounds read low 0.764 | locus YJR016C, strain ILV3, active compounds read low 0.922 | locus YJR066W, strain TOR1 (second series), active compounds read low 0.753 | [4] 0.53 | locus YKL048C, strain ELM1, active compounds read low 0.928 | locus YKL067W, strain YNK1, active compounds read low 0.758 | locus YKL101W, strain HSL1, active compounds read low 0.872 | locus YKL203C, strain TOR2, active compounds read low 0.782 | locus YLR133W, strain CKI1, active compounds read low 0.837 | locus YLR403W, strain SFP1, active compounds read low 0.706 | locus YML070W, strain DAK1, active compounds read low 0.788 | locus YMR001C, strain CDC5, active compounds read low 0.91 | locus YMR205C, strain PFK2 (second series), active compounds read low 0.771 | locus YNL006W, strain LST8, active compounds read low 0.925 | locus YNL020C, strain ARK1, active compounds read low 0.842 | locus YNL161W, strain CBK1, active compounds read low 0.909 | [6] 0.672 | locus YNL207W, strain RIO2, active compounds read low 0.905 | locus YNL222W, strain SSU72, active compounds read low 0.897 | locus YNL307C, strain MCK1 (second series), active compounds read low 0.773 | locus YOL136C, strain PFK27, active compounds read low 0.814 | locus YOR061W, strain CKA2, active compounds read low 0.89 | locus YOR119C, strain RIO1, active compounds read low 0.719 | [7] 0.691 | locus YOR329C, strain SCD5, active compounds read low 0.92 | locus YPL153C, strain RAD53, active compounds read low 0.688 | locus YPL209C, strain IPL1, active compounds read low 0.913 | locus YPR025C, strain CCL1, active compounds read low 0.914 | locus YPR106W, strain ISR1, active compounds read low 0.924 | locus YPR111W, strain DBF20, active compounds read low 0.902 | strain NNK1, active compounds read low 0.911
